Among the data in PubChem BioAssay are z-score and composite z-score values, retold here.

Activity calls are given as the source filed them.

Assay [1] is described as follows: E. coli DRC41 culture turbidity changes, primary screen, E. coli filamentation inducer project, strain DRC41, OD650, 48 h (AID 1152).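 Note: E. coli MC1000 strain DRC41 lacking acrAB efflux pump and sulA.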 The following applies: E. coli DRC41 (acrAB sulA), higher = more signal, called active from +8 up or from −8 down.
Assay [2] is described as follows: small-molecule binders of probe aLefty1, primary screen, biochemical, small-molecule microarray, 635/667 nm fluorescence (AID 1153).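 Note: score merges spot fluorescence with signal-to-noise ratio from the scanned slide images.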 The following applies: higher = more signal.
A short description of assay [3]: PSAC antagonists in infected red cells, primary screen, cell-based, P. falciparum Indochina, OD700, 1 h (AID 1154). The following applies: P. falciparum Indochina infected RBC osmotic lysis, higher = more signal, called active from +8 up or from −8 down.
A short description of assay [4]: PSAC antagonists in infected red cells, primary screen, cell-based, P. falciparum Indochina, OD700, 2 h (AID 1155).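 Note: lysis reports solute entry through the parasite surface anion channel PSAC; channel blockers reduce lysis of infected cells.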 The following applies: P. falciparum Indochina infected erythrocytes, osmotic lysis OD700; higher = more signal, called active from +8 up or from −8 down.
A short description of assay [5]: osmotic lysis modulators in infected erythrocytes, primary screen, PSAC antagonist project, cell-based, P. falciparum Indochina, OD700, 3 h (AID 1156). The following applies: higher = more signal, called active from +8 up or from −8 down.
A short description of assay [6]: PSAC antagonists in infected red cells, primary screen, cell-based, P. falciparum Indochina, OD700, 18 h (AID 1157). The following applies: P. falciparum Indochina infected erythrocytes, osmotic lysis OD700, 18 h; higher = more signal, called active from +8 up or from −8 down.
A short description of assay [7]: modulators of S6 phosphorylation in cells, primary screen, cell-based, A549, cytoblot, luminescence, serum-stimulated (AID 1158).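 Note: serum-stimulated A549 lung adenocarcinoma cells; signal is phosphorylated S6 detected by cytoblot immunostaining with HRP secondary.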 The following applies: A549 phospho-S6 cytoblot, 5 h, higher = more signal.
Assay [8] concerns the target NADPH oxidase 2 (Homo sapiens) (UniProt P04839). The experiment in a line: NOX2-dependent H2O2 signal modulators, primary screen, NOX inhibitor project, cell-based, HEK293-NOX2, PMA-stimulated, Amplex Red fluorescence (AID 1159). Note: test concentration not given here. The following applies: 45 min, higher = more signal, called active from +8 up or from −8 down.
The target of assay [9] is NADPH oxidase 4 (Homo sapiens) (UniProt Q9NPH5). Kind of assay: NOX4-dependent H2O2 signal modulators, primary screen, NOX inhibitor project, cell-based, HEK293-NOX4, tetracycline-induced, Amplex Red fluorescence (AID 1160). The settings on record: 45 min, higher = more signal, called active from +8 up or from −8 down.
Assay [10] concerns the target NADPH oxidase 5 (Homo sapiens) (UniProt Q96PH1). The experiment in a line: NOX5-dependent H2O2 signal modulators, primary screen, NOX inhibitor project, cell-based, HEK293-NOX5, Amplex Red fluorescence (AID 1161). The following applies: HEK293-NOX5, ionomycin, 45 min, higher = more signal.

NADPH oxidase 4 (Homo sapiens), sequence (Q9NPH5 whole entry, looked up): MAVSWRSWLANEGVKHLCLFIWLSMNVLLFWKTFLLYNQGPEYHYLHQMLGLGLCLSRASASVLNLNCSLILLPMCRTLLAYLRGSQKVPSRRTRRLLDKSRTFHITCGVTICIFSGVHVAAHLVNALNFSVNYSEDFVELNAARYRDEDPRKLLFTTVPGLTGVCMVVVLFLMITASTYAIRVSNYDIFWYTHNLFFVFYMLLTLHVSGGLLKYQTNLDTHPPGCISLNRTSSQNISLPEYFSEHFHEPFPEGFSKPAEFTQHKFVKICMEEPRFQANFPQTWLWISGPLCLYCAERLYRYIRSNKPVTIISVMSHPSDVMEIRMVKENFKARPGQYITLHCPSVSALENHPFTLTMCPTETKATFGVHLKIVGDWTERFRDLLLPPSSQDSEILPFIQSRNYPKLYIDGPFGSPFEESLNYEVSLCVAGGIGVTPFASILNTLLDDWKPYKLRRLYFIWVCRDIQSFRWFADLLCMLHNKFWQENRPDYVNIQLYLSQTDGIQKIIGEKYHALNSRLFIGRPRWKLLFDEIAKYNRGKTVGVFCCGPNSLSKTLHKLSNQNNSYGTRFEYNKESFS
NADPH oxidase 5 (Homo sapiens), sequence (Q96PH1 whole entry, looked up): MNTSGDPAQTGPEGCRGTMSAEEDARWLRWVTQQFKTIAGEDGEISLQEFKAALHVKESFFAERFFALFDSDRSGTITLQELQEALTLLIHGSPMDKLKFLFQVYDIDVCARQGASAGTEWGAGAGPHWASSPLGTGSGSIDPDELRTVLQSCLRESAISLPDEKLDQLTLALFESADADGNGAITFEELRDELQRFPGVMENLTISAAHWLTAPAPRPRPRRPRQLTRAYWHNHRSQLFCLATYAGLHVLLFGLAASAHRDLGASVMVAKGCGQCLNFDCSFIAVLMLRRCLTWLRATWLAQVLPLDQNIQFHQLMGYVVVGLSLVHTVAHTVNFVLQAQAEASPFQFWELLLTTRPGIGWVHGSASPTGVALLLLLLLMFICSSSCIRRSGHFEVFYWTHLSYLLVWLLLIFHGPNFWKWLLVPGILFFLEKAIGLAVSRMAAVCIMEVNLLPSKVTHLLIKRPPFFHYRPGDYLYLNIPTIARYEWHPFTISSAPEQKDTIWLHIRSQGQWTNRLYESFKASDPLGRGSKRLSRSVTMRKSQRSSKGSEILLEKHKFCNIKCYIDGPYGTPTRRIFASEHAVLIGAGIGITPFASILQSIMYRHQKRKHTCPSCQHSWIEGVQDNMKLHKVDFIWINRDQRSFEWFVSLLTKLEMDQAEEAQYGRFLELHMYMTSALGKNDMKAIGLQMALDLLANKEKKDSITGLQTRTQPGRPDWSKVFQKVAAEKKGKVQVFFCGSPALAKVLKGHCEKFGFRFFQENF
NADPH oxidase 2 (Homo sapiens), sequence (P04839 whole entry, looked up): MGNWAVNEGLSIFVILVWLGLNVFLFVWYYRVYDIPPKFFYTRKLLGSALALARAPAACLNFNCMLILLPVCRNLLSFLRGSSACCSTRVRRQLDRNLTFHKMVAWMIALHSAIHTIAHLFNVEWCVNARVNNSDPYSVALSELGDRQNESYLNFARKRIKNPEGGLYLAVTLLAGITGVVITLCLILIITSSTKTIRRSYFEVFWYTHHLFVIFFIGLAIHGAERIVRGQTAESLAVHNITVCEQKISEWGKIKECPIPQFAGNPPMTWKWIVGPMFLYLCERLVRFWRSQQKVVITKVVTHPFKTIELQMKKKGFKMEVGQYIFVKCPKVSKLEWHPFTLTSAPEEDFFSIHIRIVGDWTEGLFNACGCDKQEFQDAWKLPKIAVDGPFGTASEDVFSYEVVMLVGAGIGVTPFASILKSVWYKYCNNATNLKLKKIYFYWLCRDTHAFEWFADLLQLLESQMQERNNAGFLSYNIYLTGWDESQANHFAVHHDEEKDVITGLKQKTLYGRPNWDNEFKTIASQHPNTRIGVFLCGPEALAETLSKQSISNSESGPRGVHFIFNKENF

Take `CCCCN1CC=CC23O[C@@H]4/C=C\CCCOC(=O)C4[C@H]2C(=O)N(CCCO)[C@@H]3C1=O` (stereo not given in full): the z-score in assay [1] is -0.0884 (inactive); in assay [3], 0.897 (inactive); in assay [4], 0.611 (inactive); in assay [5], -0.746 (inactive); in [6], 0.0888 (inactive); in assay [7] it was -0.207. Besides, the z-score in assay [8] is 1.59 (inactive); in assay [9], 0.593 (inactive); in assay [10] it was 2.02. In assay [2], this molecule displayed a composite z-score of 0.0927.
Take `CC(C)CNC(=O)[C@@]1(Cc2ccccc2I)c2ccccc2C(=O)N(Cc2ccccc2C(F)(F)F)[C@H]1c1ccc(CO)cc1`: the z-score in assay [1] is 0.0655 (inactive); in assay [3] it was 1.23 (inactive); in [4] it was 0.161 (inactive); in assay [5], 0.649 (inactive); in [6], 0.525 (inactive); in assay [7], -0.146. In addition, the z-score in assay [8] was 0.285 (inactive); in [9] it was 0.0405 (inactive); in assay [10] it was 0.401. Also, the composite z-score in [2] was -0.103.
On to `COC(=O)[C@@]1(Cc2ccc(OC)cc2)[C@H]2c3cc(C(=O)N4CCCC4)n(CCc4ccc(O)c(O)c4)c3C[C@H]2CN1C(=O)c1ccccc1`, for which the z-score is -1.84 (inactive) in assay [1]; 5.39 (inactive) in [3]; 0.451 (inactive) in [4]; 2.1 (inactive) in assay [5]; 0.912 (inactive) in assay [6]; 0.198 in [7]. The results for the z-score in assay [8], in assay [9] and in [10] were -3.75 (inactive), -8.38 (active) and -7.92, respectively. For the same molecule, the composite z-score in assay [2] came to 0.378.
Regarding `COCCOC(=O)N1C(=O)[C@@]2(c3cc(C#Cc4ccc(OC)cc4)ccc31)[C@H](c1ccc(O)cc1)N1[C@H](c3ccccc3)[C@H](c3ccccc3)OC(=O)[C@H]1[C@@H]2C(=O)Nc1nc2ccccc2s1`, the z-score in [1] was -1.12 (inactive); in [3] it was 1.41 (inactive); in assay [4] it was 0.616 (inactive); in [5] it was -1.14 (inactive); in [6], 1.01 (inactive); in assay [7], 0.263. Besides, the z-score is 1.95 (inactive) in [8], 0.183 (inactive) in assay [9] and -0.164 in [10]. Moreover, in assay [2], the composite z-score amounted to 0.269.
For the molecule `O=C1OCCC=C[C@H]2OC34C=CCN(c5ccc(Cl)cc5)C(=O)[C@H]3N(CCCO)C(=O)[C@@H]4C12` (stereo not given in full), the z-score in assay [1] was 0.565 (inactive); in assay [3] it was 0.991 (inactive); in assay [4], -0.131 (inactive); in assay [5], 0.319 (inactive); in assay [6], -0.652 (inactive); in [7], 1.61. The z-score in assay [8] is 0.736 (inactive); in assay [9] it was -0.818 (inactive); in assay [10], 0.215. In assay [2], this molecule displayed a composite z-score of -0.221.
In the case of `COc1cc2c(cc1O)C(c1cccs1)N(Cc1cccc(OC(F)(F)F)c1)CC2` (stereo not given), the z-score in assay [1] is 0.36 (inactive); in [3], 8.07 (active); in [4] it was 0.192 (inactive); in assay [5], 0.112 (inactive); in [6] it was -0.751 (inactive); in assay [7], 1.09. In addition, the z-score was -4.69 (inactive) in [8], -2.74 (inactive) in [9] and -4.1 in assay [10]. This molecule also displayed a composite z-score in [2] of -0.0999.
Turning to `COC(=O)c1c(CC[C@@H](CO)NC(=O)NCCc2c[nH]c3ccccc23)oc(C(=O)Cc2ccccc2)c1C(=O)OC`, the z-score was 0.659 (inactive) in assay [1]; 7.43 (inactive) in [3]; -0.0918 (inactive) in assay [4]; -0.366 (inactive) in assay [5]; -1.01 (inactive) in assay [6]; 0.814 in [7]. In addition, the z-score in assay [8] was -2.09 (inactive); in assay [9], -1.16 (inactive); in assay [10] it was -0.595. This molecule had a composite z-score in assay [2] of -0.423.
`COCCCNC(=O)[C@]1(Cc2ccccc2)N=C(c2ccc(OCCCO)cc2)O[C@@H]1c1ccccc1CN=[N+]=[N-]`: the z-score in assay [1] was 1.41 (inactive); in [3], 27.1 (active); in [4], 18.1 (active); in assay [5], 1.44 (inactive); in assay [6], 2.62 (inactive); in [7], 2.35. Further, the z-score in assay [8] was -0.158 (inactive); in assay [9] it was 1.26 (inactive); in [10] it was 2.44. In assay [2], this molecule came in with a composite z-score of 0.401.
For the molecule `CN(C)CCCCCCNC(=O)[C@@H]1C[C@@H]2C(=O)N3CCC[C@H]3C(=O)N2[C@@H]1c1ccc(O)cc1`, the z-score is 1.12 (inactive) in assay [1]; 0.974 (inactive) in assay [3]; -1.24 (inactive) in assay [4]; 1.09 (inactive) in assay [5]; -1.93 (inactive) in assay [6]; 1.12 in [7]. Moreover, the z-score is -0.245 (inactive) in assay [8], -0.176 (inactive) in assay [9] and 0.884 in assay [10]. Also, in assay [2], the composite z-score was found to be 0.457.
As for `O=c1cccc(-c2ccccc2Cl)o1`, the z-score in assay [1] is -0.685 (inactive); in assay [3], 0.298 (inactive); in [4], 0.585 (inactive); in assay [5], -0.187 (inactive); in assay [6], 0.414 (inactive); in assay [7], -0.767. Besides, the z-score in assay [8] is 0.182 (inactive); in assay [9], -0.914 (inactive); in assay [10] it was 0.863. In addition, the composite z-score in [2] was -0.456.
In the case of `COCCCNC(=O)[C@@]1(Sc2ccc(C)cc2)CC(=O)N(Cc2ccccc2Cl)[C@@H]1c1ccc(CO)cc1`, the z-score was 0.864 (inactive) in [1]; 0.38 (inactive) in [3]; -0.91 (inactive) in [4]; 0.712 (inactive) in assay [5]; -1.83 (inactive) in [6]; 2.14 in [7]. Besides, the figures for the z-score in assay [8], in assay [9] and in [10] were -2.58 (inactive), -1.22 (inactive) and -2.91, respectively. The same molecule registered a composite z-score in [2] of -0.0011.
As to `CC(C)=CCCC(C)=CC(O)C1C=CC2C(=O)N(c3ccccc3)C(=O)C2N1Nc1ccc(C(C)C)cc1` (stereo not given), the z-score is -0.843 (inactive) in assay [1]; 0.934 (inactive) in [3]; 0.219 (inactive) in [4]; 0.391 (inactive) in [5]; 0.729 (inactive) in assay [6]; -0.765 in assay [7]. Moreover, the z-score in assay [8] was -1.11 (inactive); in assay [9], -1.15 (inactive); in assay [10] it was -1.34. Also, in assay [2], the composite z-score came to 0.201.
For `COCCOC(=O)N1C(=O)[C@@]2(c3cc(C#CC4=CCCCC4)ccc31)[C@H](C(N)=O)[C@H]1C(=O)O[C@H](c3ccccc3)[C@H](c3ccccc3)N1[C@@H]2c1ccc(O)cc1`, the z-score is 1.04 (inactive) in [1]; 1.19 (inactive) in [3]; -0.933 (inactive) in [4]; 0.161 (inactive) in assay [5]; -1.13 (inactive) in assay [6]; 2.41 in [7]. Besides, the z-score is 1.11 (inactive) in assay [8], 0.563 (inactive) in [9] and 2.76 in assay [10]. Also, the composite z-score in [2] was 0.148.
